For part of these data: Potency and affinity values are given separately.
What was measured:
Staphylococcus aureus = assay: Antibacterial activity against Staphylococcus aureus MRSA ATCC 43300 (CO-ADD:GP_020); MIC in CAMBH media using NBS plates, by Resazurin F(560/590); assay type: functional; conditions: Concentration 20 uM, ASSAY_TEST Inhibition of Bacterial Growth, detection method Resazurin, Fluorescence (ex560/em590), MEDIA CAMHB, plate type 384well, CORNING #3640, time 18 hr
Acinetobacter baumannii = assay: Antibacterial activity against Acinetobacter baumannii ATCC 19606 (CO-ADD:GN_034); MIC in CAMBH media using NBS plates, by Resazurin F(560/590); assay type: functional; conditions: Concentration 20 uM, ASSAY_TEST Inhibition of Bacterial Growth, detection method Resazurin, Fluorescence (ex560/em590), MEDIA CAMHB, plate type 384well, CORNING #3640, time 18 hr
Escherichia coli = assay: Antibacterial activity against Escherichia coli ATCC 25922 (CO-ADD:GN_001); MIC in CAMBH media using NBS plates, by Resazurin F(560/590); assay type: functional; conditions: Concentration 20 uM, ASSAY_TEST Inhibition of Bacterial Growth, detection method Resazurin, Fluorescence (ex560/em590), MEDIA CAMHB, plate type 384well, CORNING #3640, time 18 hr
Klebsiella pneumoniae = conditions: Concentration 20 uM; ASSAY_TEST Inhibition of Bacterial Growth; detection method Absorption (OD600); MEDIA CAMHB; plate type 384well; NBS; CORNING #3640; time 18 hr
Candida albicans = conditions: 20 µM
Cryptococcus neoformans = conditions: Concentration 20 uM; ASSAY_TEST Inhibition of Fungal Growth; detection method Resazurin; Absorption (OD600-OD570); plate type 384well; NBS; CORNING #3640

| SMILES | Inhibition (Staphylococcus aureus) [%] | Inhibition (Acinetobacter baumannii) [%] | Inhibition (Escherichia coli) [%] | Inhibition (Klebsiella pneumoniae) [%] | Inhibition (Candida albicans) [%] | Inhibition (Cryptococcus neoformans) [%] |
| --- | --- | --- | --- | --- | --- | --- |
| CCOC(=O)c1cc[nH]c1CC(=O)NC | 7.18 | 12.41 | -1.94 | 10.9 | 1.71 | -10.3 |
| Cc1ccc(/N=N/c2c(O)c3ccccc3[nH]c2=O)c(S(=O)(=O)N(C)C)c1 | 12.78 | 7.24 | 9.06 | 6.43 | -0.31 | -5.24 |
| CCC(CO)Nc1nc2ccc(Cl)cc2c2ccccc12 (configuration not stated) | 32.89 | 5.43 | 4.69 | 20.8 | 4.64 | -2 |
| CCNc1ccccc1C(=O)O | 19.64 | -10.34 | 13.74 | 16.83 | 5.51 | 2.27 |
| OCCCCc1nccc2c1[nH]c1ccccc12 | -6.35 | -7.04 | -1.94 | -0.62 | 2.78 | -8.33 |
| Cc1nc(N)nc(O)c1CCCNc1ccc(CCC2(CCl)OCCO2)cc1 | 17.48 | 2.84 | 11.06 | 8.53 | 1.57 | 3.7 |
| COc1ccc(Nc2cc(C)nc(N)n2)cc1 | -7.83 | -5.29 | -4.32 | 2.7 | 1.31 | -3.23 |
| Cc1cc(-c2ccc(N3C(=O)CC4(CCCC4)C3=O)c(C)c2)ccc1N1C(=O)CC2(CCCC2)C1=O | 2.65 | -13.47 | 9.87 | -0.13 | 4.32 | -5.08 |
| CC(C)n1cc(C#N)c(N)n1 | -0.87 | -8.48 | 18.87 | 15.17 | 3.75 | -6.7 |
| Nc1nnc(S)n1-c1ccc(Cl)cc1 | 10.79 | -9.57 | 13.33 | -2.18 | 11.3 | -11.28 |
| NC(=O)Oc1cccc(OC(N)=O)c1 | 9.68 | -13.95 | 4.31 | 5.21 | 2.21 | -9.78 |
| O=C(Nc1ccc(Cl)cc1)Nc1cccc2nsnc12 | 6.14 | 9.14 | -11.2 | 5.1 | 11.3 | -2.68 |
| COc1cc(C(=O)OC(C)CN2CCOCC2)cc(OC)c1OC (configuration not stated) | 13.82 | 10.27 | 6.24 | 16.73 | -2.91 | -0.56 |
| O=C(C=C=Nc1ccccc1)C(=O)N=C=Cc1ccccc1 | 7.34 | 5.35 | 5.03 | 25.39 | 6.53 | 5.95 |
| OCc1ncccc1O | -1.04 | -10.34 | -5.68 | 25.51 | 3.22 | 0.67 |
| Oc1cc(-c2nn[nH]n2)nc(O)n1 | 15.18 | -5.46 | 13.37 | 14.33 | 1.84 | 0.69 |
| CC(=O)Oc1ccc(OC(C)=O)c2c1CC1(C)OC1(C)C2 (configuration not stated) | 13.73 | 5.72 | 3.36 | 9.63 | -0.12 | -11.66 |
| CCOC(=O)c1[nH]c(C(=O)O)c(OC(=O)CC)c1C | 3.4 | 12.19 | 5.33 | 12.1 | 11.4 | -14.68 |
| O=C(O)/C=C\C(=O)Nc1nccs1 | 6.29 | -13.11 | 4.99 | 25.17 | 0.91 | -1.21 |

| SMILES | Inhibition (Staphylococcus aureus) [%] | Inhibition (Acinetobacter baumannii) [%] | Inhibition (Escherichia coli) [%] | Inhibition (Klebsiella pneumoniae) [%] | Inhibition (Candida albicans) [%] | Inhibition (Cryptococcus neoformans) [%] |
| --- | --- | --- | --- | --- | --- | --- |
| COc1ccc([N+](=O)[O-])cc1NC(=O)N(C)Cc1ccco1 | 9.28 | 17.46 | 6.67 | 14.11 | -1.23 | -10.86 |
| CCOC(=O)c1cc(OCC)c2c(ccc3ccccc32)n1 | -12.94 | 1.72 | -4.9 | 7.15 | 2.28 | -11.11 |
| COc1cc(C(=O)C(=O)c2cc(OC)c(O)c(OC)c2)cc(OC)c1O | 3.22 | 7.73 | -5.19 | 5.73 | 3.18 | 0.06 |
| CN1CCC=C(C(=O)N2c3ccccc3Sc3ccc(Cl)cc32)C1.O=C(O)CCC(=O)O | 8.59 | -10 | 17.87 | -0.76 | -1.22 | -4.64 |
| CNC(=O)Nc1ccc(S(N)(=O)=O)cc1 | -4.03 | 14.32 | -4.85 | 19.46 | 3.31 | 0.61 |
| OC(COc1ccccc1)CN1CCN(c2ccccc2)CC1 (configuration not stated) | 6.47 | -11.62 | 3.6 | 14.06 | 0.81 | -11.95 |
| CCOC(=O)C(=O)Cc1nc2ccccc2s1 | 2.9 | -6.12 | 10.05 | 6.52 | 16 | -6.27 |
| O=C(O)c1ccccc1-c1ccccc1C(=O)Nc1ccc2oc(=O)c3ccccc3c2c1 | 4.75 | -2.77 | -0.87 | 11.43 | 17.8 | -3.99 |
| Cc1cc(C)n(C(=N)NC(=O)c2ccc([N+](=O)[O-])cc2)n1 | 1.83 | 1.39 | -7.33 | 8.27 | 3.88 | 44.63 |
| Cc1cccc(C(O)C(O)c2cccc(C)n2)n1 (configuration not stated) | 7.22 | -14.61 | 8.35 | 7.91 | 0.07 | -7.77 |
| O=c1cc2oc3cc(O)c(O)cc3c(-c3ccccc3O)c-2cc1O | -11.77 | -19.46 | 15.45 | 16.39 | 44.4 | -6.63 |
| CC1=CC2(C)NC(=O)C(C)C12 (configuration not stated) | 9.76 | -10.3 | 6.64 | 6.26 | -0.72 | -9.55 |
| O=C(O)/C=C/C(=O)N1Cc2cc3ccccc3nc2C1 | 3.21 | -0.11 | -4.23 | 9.8 | 1.99 | -3.38 |
| CC(C)(NC(=O)c1cc(Cl)c2ccccc2c1O)C(=O)O | 9.7 | 5.56 | 13.46 | 19.28 | 5.1 | 0.69 |
| N=C(N)NS(=O)(=O)c1ccc(/N=C2/C(=O)Nc3ccccc32)cc1 | 10.79 | 2.06 | 11.61 | 5.69 | -0.17 | -10.75 |
| O=C1CCCC1C(=O)Nc1ccc2ccccc2c1 (configuration not stated) | 9.31 | 10.21 | -4.09 | 17.7 | 10.3 | -1.69 |
| CC(=O)Oc1ccc2cc(-c3ccccc3)c(=O)oc2c1 | 19.48 | 8.94 | -2.31 | 17.84 | 4.89 | -3.36 |
| O=c1oc2c(cc1O)oc(=O)c1cc(O)c(O)c(O)c12 | 7.4 | 17.2 | 5.53 | 31.38 | 14.8 | -7.17 |
